Activity calls are given as the source filed them. Unless noted, no rule for the calls is given here.
How the values were obtained:
[1] = test system: XIP peptide (Xip251-270) binding; experiment: small-molecule binders of XIP peptide, primary screen, biochemical, small-molecule microarray, fluorescence 635/667 nm, 0.1 µg/mL protein (AID 1182); settings: fluorescent protein binding, 635 nm, higher = more signal, called active from +8 up or from −8 down
[2] = test system: XIP peptide (Xip251-270); experiment: small-molecule binders of XIP peptide, primary screen, biochemical, small-molecule microarray, fluorescence 635/667 nm, 0.5 µg/mL protein (AID 1183); settings: small-molecule microarray binding, fluorescence 635 nm; higher = more signal
[3] = Plasmodium falciparum growth inhibition, primary screen, strain 3D7, DAPI fluorescence, 100 nL (AID 1184);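 also: parasites grown inside human red blood cells in medium with human serum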; settings: P. falciparum 3D7 growth, 3 d, higher = more signal
[4] = target: Homeobox protein Hox-A13 (Mus musculus) (UniProt Q62424); experiment: inhibitors of HoxA13-DNA binding, primary screen, biochemical, fluorescence polarization, labeled oligonucleotide (AID 1185); settings: 15 min, higher = more signal, called active from +8 up or from −8 down
Chain of Homeobox protein Hox-A13 (Mus musculus) (Q62424 whole entry, looked up): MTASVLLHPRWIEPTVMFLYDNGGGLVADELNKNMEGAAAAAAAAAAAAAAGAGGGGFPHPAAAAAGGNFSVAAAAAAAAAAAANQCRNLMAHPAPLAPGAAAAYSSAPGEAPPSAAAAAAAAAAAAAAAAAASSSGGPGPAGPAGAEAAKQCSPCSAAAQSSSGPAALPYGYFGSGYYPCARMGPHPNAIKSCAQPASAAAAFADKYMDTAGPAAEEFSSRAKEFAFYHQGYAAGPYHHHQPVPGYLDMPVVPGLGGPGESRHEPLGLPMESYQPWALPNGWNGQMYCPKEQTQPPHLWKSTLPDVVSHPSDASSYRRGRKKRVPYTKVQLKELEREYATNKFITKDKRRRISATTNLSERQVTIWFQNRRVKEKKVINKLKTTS

[5] = inhibitors of hydroxyurea-induced Chk1 phosphorylation, primary screen, imaging, HeLa, phospho-Chk1 antibody, percent positive cells (AID 1186); settings: hydroxyurea-induced phospho-Chk1 immunofluorescence imaging, higher = more signal
[6] = inhibitors of hydroxyurea-induced Chk1 phosphorylation, primary screen, imaging, HeLa, phospho-Chk1 nuclear intensity (AID 1187); settings: hydroxyurea-induced phospho-Chk1 immunofluorescence imaging, higher = more signal

Structure (SMILES) | composite z-score [1] | composite z-score [2] | z-score [3] | z-score [4] | z-score [5] | z-score [6]
C[C@@]1([C@@H](NC(=O)c2ccccc2)c2ccc(-c3ccccc3)cc2)C[C@H]1C1CCCCC1 | 0.192 (inactive) | -1.44 | -0.206 | -0.0623 (inactive) | 0.664 (inactive) | -0.296 (inactive)
COC(=O)c1c(CC[C@@H](CO)NC(=O)N[C@H](Cn2cc(Cc3ccccc3)nn2)C(C)C)oc(C(C)=O)c1C(=O)OC | 0.369 (inactive) | -0.0446 | -1.99 | -0.701 (inactive) | 1.02 (inactive) | 1.38 (inactive)
CCN(CC)c1ccc(N2CC=CC34O[C@@H]5/C=C\CCC(C)OC(=O)C5[C@H]3C(=O)N(C(CO)C(C)C)[C@@H]4C2=O)cc1 (stereo partly drawn) | 0.0003 (inactive) | -0.431 | -0.214 | -6.03 (inactive) | 0.0858 (inactive) | 0.0174 (inactive)
Cc1ccc(C(C)CC(O)C2C=CC3C(=O)N(c4ccccc4)C(=O)C3N2Nc2ccc([N+](=O)[O-])cc2)o1 (stereo not drawn) | 0.099 (inactive) | 0.839 | -1.1 | -3.75 (inactive) | 0.161 (inactive) | 0.568 (inactive)
COCCOC(=O)N1C(=O)[C@@]2(c3cc(C#Cc4ccc(OC)cc4)ccc31)[C@H](c1ccc(O)cc1)N1[C@H](c3ccccc3)[C@H](c3ccccc3)OC(=O)[C@H]1[C@@H]2C(=O)NC[C@H](O)c1ccccc1 | 0.27 (inactive) | 0.77 | -1.66 | -0.934 (inactive) | -0.192 (inactive) | 0.249 (inactive)
COCCOC(=O)N1C(=O)[C@@]2(c3cc(C#CC4=CCCCC4)ccc31)[C@H](C(=O)N1CCc3cc(OC)c(OC)cc3C1)[C@H]1C(=O)O[C@H](c3ccccc3)[C@H](c3ccccc3)N1[C@@H]2c1ccc(OCCO)cc1 | 0.173 (inactive) | 0.383 | -2.09 | 3.59 (inactive) | 0.206 (inactive) | 0.631 (inactive)
O=C1O[C@H](c2ccccc2)[C@H](c2ccccc2)N2[C@H]1[C@@H](C(=O)N1CCN(c3ncccn3)CC1)[C@]1(C(=O)Nc3ccc(C#CC4=CCCCC4)cc31)[C@H]2c1ccc(O)cc1 | 0.28 (inactive) | 0.815 | -0.953 | 2.84 (inactive) | -0.329 (inactive) | -0.513 (inactive)
C=CCC(OC(C)=O)[C@@H]1[C@@H](N(Cc2ccc(-c3ccccc3)cc2)C(=O)Cc2ccc(F)cc2)c2cc(OCCCO)ccc2N1C(=O)c1ccc(-c2ccccc2)cc1 (stereo partly drawn) | -0.142 (inactive) | 0.166 | -1.9 | -0.778 (inactive) | -0.517 (inactive) | -0.285 (inactive)
COc1ccc(C(=O)Nc2cccc(CN3C(=O)[C@]4(O[C@H](CCO)[C@@H]([Si](C)(C)c5ccc(OC)cc5)[C@@H]4C)c4ccccc43)c2)cc1 | -0.0488 (inactive) | 0.639 | -2.85 | -2.45 (inactive) | -0.204 (inactive) | -0.881 (inactive)
C=CCNC(=O)[C@@H]1[C@H]2C(=O)O[C@H](c3ccccc3)[C@H](c3ccccc3)N2[C@H](c2ccccc2OCCO)[C@@]12C(=O)N(C(=O)OCCOC)c1ccc(C#CCNC(N)=O)cc12 | 0.347 (inactive) | 0.66 | -0.531 | -1.84 (inactive) | -0.189 (inactive) | -0.159 (inactive)
COc1ccc(CCNC(=O)[C@@]2(C)c3ccccc3C(=O)N(Cc3cc(F)cc(C(F)(F)F)c3)[C@H]2c2ccc(CO)cc2)cc1 | 0.17 (inactive) | 0.464 | -1.49 | -4.2 (inactive) | 0.027 (inactive) | 0.116 (inactive)
C=CCNC(=O)[C@H]1[C@@H]2C(=O)O[C@@H](c3ccccc3)[C@@H](c3ccccc3)N2[C@@H](c2ccc(OCCO)cc2)[C@]12C(=O)N(C(=O)OCCOC)c1ccccc12 | 0.95 (inactive) | 0.846 | -1.63 | -4.21 (inactive) | -0.105 (inactive) | -0.0934 (inactive)
O=C1c2ccccc2[C@](Cc2ccccc2I)(C(=O)NC2CC2)[C@H](c2ccc(CO)cc2)N1C1CCCCC1 | 0.247 (inactive) | 0.743 | -1.77 | -3.63 (inactive) | -0.199 (inactive) | -0.0711 (inactive)
CC(C)(C)OC(=O)CC[C@@]12N=C(c3ccc(OCCCO)cc3)O[C@@H]1c1ccccc1N(CCS(=O)(=O)c1ccccc1)C2=O | -0.204 (inactive) | 0.569 | -1.7 | -3.42 (inactive) | -0.739 (inactive) | -0.767 (inactive)
CN1C(=O)C2C=CC(C(O)c3cccs3)N(Nc3ccccc3)C2C1=O (stereo not drawn) | 0.193 (inactive) | 0.356 | 0.376 | -1.14 (inactive) | 0.482 (inactive) | 0.35 (inactive)
COc1cc(CO)cc(I)c1O[C@H]1C=C(C(=O)NCCO)C[C@@H](N(CCN2CCOCC2)C(=O)C2CCOC2)[C@@H]1O (stereo partly drawn) | 0.384 (inactive) | 0.551 | 0.199 | -7.57 (inactive) | -0.182 (inactive) | 0.246 (inactive)
CC(C)OC(=O)C=C1C[C@@H](c2ccccc2C(F)(F)F)O[C@@H](c2ccccc2C(F)(F)F)O1 | -0.245 (inactive) | -0.277 | -1.82 | 0.189 (inactive) | -0.319 (inactive) | -0.595 (inactive)

Structure (SMILES) | composite z-score [1] | composite z-score [2] | z-score [3] | z-score [4] | z-score [5] | z-score [6]
COc1ccc(C(O)C2C=CC3C(=O)NC(=O)C3N2Nc2ccccn2)cc1 (stereo not drawn) | -1.2 (inactive) | 0.658 | 0.557 | -1.88 (inactive) | 0.723 (inactive) | 0.51 (inactive)
CC[C@@H]1C=C(C(=O)O)[C@H](c2ccco2)N1S(=O)(=O)c1ccc(C)cc1 | 3.88 (inactive) | -0.265 | -0.761 | -4.78 (inactive) | 0.186 (inactive) | 0.162 (inactive)
C=CCC(OC(C)=O)[C@@H]1[C@@H](N(Cc2ccc(-c3cccc(C(F)(F)F)c3)o2)C(=O)c2ccc(-c3ccccc3)cc2)c2cc(OCCCO)ccc2N1C(=O)c1ccc(-c2ccccc2)cc1 (stereo partly drawn) | -0.462 (inactive) | -1.09 | -0.29 | -0.737 (inactive) | 0.216 (inactive) | 0.187 (inactive)
NCCCCCNC(=O)[C@@H]1C[C@@H]2C(=O)N[C@@H](Cc3ccccc3)C(=O)N2[C@@H]1c1cccc(OCCO)c1 | 0.251 (inactive) | 0.595 | 0.304 | -4.39 (inactive) | -0.143 (inactive) | -0.223 (inactive)
COC(=O)[C@@]1(Cc2ccc(F)cc2)[C@H]2c3cc(C(=O)N(C)C)n(Cc4nc5ccccc5[nH]4)c3C[C@H]2CN1C(=O)c1ccccc1 | 0.642 (inactive) | 0.817 | -0.593 | -3.68 (inactive) | -0.11 (inactive) | -0.0626 (inactive)
O=C(O)[C@@]1(CCS(=O)(=O)c2ccccc2)COC(c2ccc(OCCCO)cc2)=N1 | -0.0596 (inactive) | -0.271 | 0.917 | -2.82 (inactive) | -0.333 (inactive) | -0.52 (inactive)
O=C1c2ccccc2[C@](Cc2ccccc2I)(C(=O)NC2CC2)[C@H](c2ccc(CO)cc2)N1Cc1ccccc1 | 0.534 (inactive) | 0.63 | -0.35 | -5.1 (inactive) | 0.0675 (inactive) | -0.345 (inactive)
CCC(CC)C(O)C1C=CC2C(=O)N(C)C(=O)C2N1Nc1ccccc1 (stereo not drawn) | 0.544 (inactive) | 0.758 | 0.865 | -3.63 (inactive) | -0.0753 (inactive) | 0.0501 (inactive)
CC(C)(C)C(=O)N[C@@H](c1ccc(Cl)cc1)[C@]1(C)C[C@H]1C1CCCCC1 | 0.398 (inactive) | 0.837 | -0.827 | 2.32 (inactive) | -1.19 (inactive) | -0.627 (inactive)
COc1ccc(CCN2C(=O)[C@@]3(Cc4ccccc42)c2ccccc2C(=O)N(Cc2ccccc2C(F)(F)F)[C@H]3c2ccc(CO)cc2)cc1 | -0.223 (inactive) | 0.146 | -1.18 | 0.869 (inactive) | -0.389 (inactive) | -0.826 (inactive)
COc1ccc([Si](C)(C)[C@H]2[C@H](CCn3cc([C@H](O)c4ccccc4)nn3)O[C@@]3(C(=O)N(Cc4cccc(N5CCOC5=O)c4)c4ccccc43)[C@@H]2C)cc1 | -0.44 (inactive) | 0.548 | -1.54 | -3.83 (inactive) | -0.056 (inactive) | 0.324 (inactive)
[N-]=[N+]=NCc1ccccc1C[C@@]1(C(=O)NCC(O)CO)N=C(c2ccc(OCCCO)cc2)O[C@@H]1c1ccccc1N=[N+]=[N-] (stereo partly drawn) | 1.78 (inactive) | 0.384 | -2.37 | -1.72 (inactive) | -0.0225 (inactive) | 0.105 (inactive)
O=C1OCCC/C=C\[C@H]2OC34C=CCN(c5ccc6ccccc6c5)C(=O)[C@H]3N(CCCCCCO)C(=O)[C@@H]4C12 (stereo partly drawn) | 0.346 (inactive) | 0.0339 | -0.577 | -5.08 (inactive) | -0.833 (inactive) | -0.428 (inactive)
COC(=O)[C@@]1(Cc2ccc(F)cc2)[C@H]2c3cc(C(=O)N4CCCC4)n(Cc4ccc(C)o4)c3C[C@H]2CN1C(=O)c1ccccc1 | 0.205 (inactive) | 0.705 | -1.14 | -4.22 (inactive) | -0.289 (inactive) | -0.163 (inactive)
[N-]=[N+]=Nc1ccccc1C[C@]1(C(N)=O)N=C(c2ccc(OCCCO)cc2)O[C@H]1c1ccccc1 | -0.254 (inactive) | 0.537 | -0.98 | -7.09 (inactive) | 0.0195 (inactive) | -0.54 (inactive)
O=C1O[C@@H](c2ccccc2)[C@@H](c2ccccc2)N2[C@@H](c3ccccc3OCCO)[C@]3(C(=O)Nc4ccc(C#CC5=CCCCC5)cc43)[C@@H](C(=O)Nc3nc4ccccc4s3)[C@H]12 | 0.705 (inactive) | 0.824 | -2.09 | -12.1 (active) | -0.183 (inactive) | -0.161 (inactive)

— PubChem BioAssay
